The results in this text go back to PubChem BioAssay (NCATS).

Records with an inconclusive call do not appear. Entries that show only a call come without a potency. Calls of active or inactive are those of the source. The call rests on the fitted dose curve; in most records, active means well fitted curve in the direction sought with a large enough effect; inconclusive means small, poorly fitted or top-dose-only effect, or another doubt; inactive means no such curve, though single readings can be large; an effect the other way counts as inactive or inconclusive.
Potency means the concentration at half of the fitted maximal effect.

One test is described as follows: qHTS of pediatric cancer cell lines to identify multiple opportunities for drug repurposing: Primary screen for TC32 cells (AID 1347089). Further: nearly all actives have a fitted effect of over 60% in size. The conditions noted are these: TC32 Ewing sarcoma viability, CellTiter-Glo luminescence, 48 h; series mostly up to 45.8 µM. Put shortly: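 Luminescent ATP read-out (CellTiter-Glo) of metabolically active TC32 cells after 48 h exposure. Concentration-response curves came from 11-point (MIPE, 0.78 nM–46 µM) or 8-point (NPC, 0.59 nM–46 µM) primary titrations; follow-up used 11 points.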
As for `NC(=O)c1nnn(Cc2cc(Cl)c(C(=O)c3ccc(Cl)cc3)c(Cl)c2)c1N`, the Potency entry is “inactive”.

Regarding `CC(=O)NCCC(=O)N[C@@H](CCC(N)=O)C(=O)N[C@@H](CO)C(=O)N[C@@H](CCC(N)=O)C(=O)N[C@@H](CCC(N)=O)C(=O)N[C@H](C(=O)N[C@@H](Cc1ccccc1)C(=O)N[C@]1(C)CCCCCCC=CCCC[C@@](C)(C(=O)N[C@@H](CCC(N)=O)C(=O)N[C@@H](CC(N)=O)C(N)=O)NC(=O)[C@H](CC(C)C)NC(=O)[C@H](CC(C)C)NC(=O)[C@@H](CCCNC(=N)N)NC(=O)[C@H](Cc2c[nH]c3ccccc23)NC(=O)[C@H](CC(C)C)NC(=O)[C@H](CC(N)=O)NC1=O)[C@H](C)O`, the Potency result was “inactive”.

As to `CC[C@H](CC#N)OC(=O)N[C@@H](C)c1cccc(NC(=O)Nc2ccc(-c3cnco3)c(OC)c2)c1`, the Potency is 1.04 µM (active).

As to `OCCn1cc(-c2ccc3c(c2)CCC3=NO)c(-c2ccncc2)n1`, the Potency entry was “inactive”.

For the compound `C[C@@H](O[C@H]1OCCN(Cc2n[nH]c(=O)[nH]2)[C@@H]1c1ccc(F)cc1)c1cc(C(F)(F)F)cc(C(F)(F)F)c1`, the Potency result is “inactive”.

With `CCOC(=O)[C@H](CCc1ccccc1)N[C@@H](C)C(=O)N1CCCC1C(=O)O` (stereo partly specified), the Potency entry is “inactive”.

On to `O=C(O)CCC=CCC[C@@H]1[C@H](N2CCCCC2)[C@@H](O)C[C@@H]1OCc1ccc(-c2ccccc2)cc1`, for which the Potency result is “inactive”.

`CC(C)(CO)[C@@H](O)C(=O)NCCC(=O)O`: the Potency result is “inactive”.

On to `C#C[C@]1(O)CC[C@H]2[C@H]3CCc4cc(OC)ccc4[C@H]3CC[C@@]21C`, for which the Potency result is “inactive”.

As to `O=C(Nc1cccc(C(F)(F)F)c1)Nc1cc(S(=O)(=O)NC2CC2)ccc1-c1ccsc1`, the Potency entry was “inactive”.

As to `Cc1nn(Cc2ccccc2Cl)c(C)c1CN(C)CC(O)COc1ccc(Cl)cc1` (stereo unspecified), the Potency result is “inactive”.

In the case of `CCC(=C(c1ccc(O)cc1)c1ccc(OCCNC)cc1)c1ccccc1`, the Potency entry is “inactive”.

Take `CC(C)(OCc1nn(Cc2ccccc2)c2ccccc12)C(=O)O`: the Potency result was “inactive”.

On to `C#CCN(C)CC1=Cc2ccccc2Oc2ccccc21`, for which the Potency entry was “inactive”.

For `Cc1cc(C(C)Nc2ccccc2)c2nc(N3CCOCC3)cc(=O)n2c1` (stereo unspecified), the Potency result was “inactive”.

In the case of `OC[C@H]1O[C@@H](OCCc2ccc(O)cc2)[C@H](O)[C@@H](O)[C@H]1O`, the Potency entry was “inactive”.

In the case of `CCCCc1ccc(NS(=O)(=O)c2ccc(C)c(C(=O)N3CCN(c4cccc(C)c4C)CC3)c2)cc1`, the Potency entry was “inactive”.

With `COc1cc2c(cc1OC)[C@@H]1Cc3ccc(OC)c(OC)c3CN1CC2`, the Potency result was “inactive”.

For the compound `O=S(=O)(O)c1ccc2cc(N=Nc3cc(S(=O)(=O)O)c4cccnc4c3O)ccc2c1`, the Potency entry was “inactive”.

For `CNC(=O)c1cc(COc2nnc(Nc3ccc(Cl)cc3)c3ccoc23)ccn1`, the Potency entry is “inactive”.

In the case of `CN(C)c1ccc(-c2nc3ncc(Cl)c(N4CCN(CC(=O)Nc5nccs5)CC4)c3[nH]2)cc1`, the Potency result is “inactive”.

In the case of `CC1CCN(c2cc(N3CCN(C)CC3)ccc2NC(=O)c2cc(C#N)c[nH]2)CC1`, the Potency result is “inactive”.

`Cc1ccc(NC(=O)Nc2cc(C(F)(F)F)ccc2F)cc1Nc1ccc2c(c1)NC(=O)C2=Cc1ccc[nH]1`: the Potency entry was “inactive”.

As to `CC[C@H](C=C[C@@H](C)[C@H]1CC[C@H]2[C@@H]3CC=C4C[C@@H](O)CC[C@]4(C)[C@@H]3CC[C@]12C)C(C)C`, the Potency entry was “inactive”.

As for `Cc1cccc(Nc2nc(N[C@@H]3CCCC[C@H]3N)ncc2C(N)=O)c1`, the Potency entry was “inactive”.

With `C[C@@]1(C(=O)Nc2ccc(F)nc2)CCCN1c1nc(Nc2cc(C3CC3)[nH]n2)c2cccn2n1`, the Potency is 0.165 µM (active).

As to `O=c1[nH]c(=O)n([C@H]2C[C@@H](O)[C@@H](CO)O2)cc1C(F)(F)F`, the Potency was 7.39 µM (active).

Regarding `COc1cc(Cl)cn2c(-c3cccc(NC4CNC4)n3)cnc12`, the Potency entry is “inactive”.

Regarding `O=C(C=Cc1ccc(O)cc1)c1ccc(O)cc1O`, the Potency entry is “inactive”.

Consider `CNC(=O)[C@H](Cc1ccccc1)NC(=O)[C@H](CC(C)C)[C@H](CSc1cccs1)C(=O)NO`, for which the Potency entry was “inactive”.

On to `C[C@]12CC[C@@H]3c4ccc(O)cc4CC[C@H]3[C@H]1[C@@H](O)[C@@H](O)[C@H]2O`, for which the Potency result was “inactive”.

Consider `Cc1cc(-c2ncc(CC(=O)Nc3ccc(-c4cnccn4)cn3)cc2C)ccn1`, for which the Potency result is “inactive”.

As for `O=C(Nc1ccc(OC(F)(F)F)cc1)c1sccc1NCc1ccnc2ccccc12`, the Potency entry is “inactive”.

For `O=C1Nc2ccc(I)cc2C1=Cc1cc(Br)c(O)c(Br)c1`, the Potency entry is “inactive”.

Consider `C[C@@H]1C[C@H]2[C@@H]3CCC4=CC(=O)C=C[C@]4(C)[C@@]3(F)[C@@H](O)C[C@]2(C)[C@@]1(O)C(=O)CO`, for which the Potency result was “inactive”.

With `COc1c(C)c2c(c(O)c1CC=C(C)CCC(=O)OCCN1CCOCC1)C(=O)OC2`, the Potency was 4.66 µM (active).

`CSc1cccc(Nc2ncc3cc(-c4c(Cl)cccc4Cl)c(=O)n(C)c3n2)c1`: the Potency result is “inactive”.

A further test can be described thus: qHTS of pediatric cancer cell lines to identify multiple opportunities for drug repurposing: Primary screen for SJ-GBM2 cells (AID 1347091). The conditions noted are these: SJ-GBM2 viability, CellTiter-Glo luminescence, 48 h; series mostly up to 46 µM. In outline:
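Eight- or eleven-point concentration series, 48 h treatment at 37 degrees C in growth media; readout CellTiter-Glo luminescence. Potency and efficacy were taken from the concentration-response curves.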
On to `NC(=O)c1nnn(Cc2cc(Cl)c(C(=O)c3ccc(Cl)cc3)c(Cl)c2)c1N`, for which the Potency is 18.7 µM (active).

With `CC(=O)NCCC(=O)N[C@@H](CCC(N)=O)C(=O)N[C@@H](CO)C(=O)N[C@@H](CCC(N)=O)C(=O)N[C@@H](CCC(N)=O)C(=O)N[C@H](C(=O)N[C@@H](Cc1ccccc1)C(=O)N[C@]1(C)CCCCCCC=CCCC[C@@](C)(C(=O)N[C@@H](CCC(N)=O)C(=O)N[C@@H](CC(N)=O)C(N)=O)NC(=O)[C@H](CC(C)C)NC(=O)[C@H](CC(C)C)NC(=O)[C@@H](CCCNC(=N)N)NC(=O)[C@H](Cc2c[nH]c3ccccc23)NC(=O)[C@H](CC(C)C)NC(=O)[C@H](CC(N)=O)NC1=O)[C@H](C)O`, the Potency result was “inactive”.

Consider `OCCn1cc(-c2ccc3c(c2)CCC3=NO)c(-c2ccncc2)n1`, for which the Potency result is “inactive”.

Turning to `C[C@@H](O[C@H]1OCCN(Cc2n[nH]c(=O)[nH]2)[C@@H]1c1ccc(F)cc1)c1cc(C(F)(F)F)cc(C(F)(F)F)c1`, the Potency is 23.5 µM (active).

Regarding `CCOC(=O)[C@H](CCc1ccccc1)N[C@@H](C)C(=O)N1CCCC1C(=O)O` (stereo partly specified), the Potency result is “inactive”.

With `O=C(O)CCC=CCC[C@@H]1[C@H](N2CCCCC2)[C@@H](O)C[C@@H]1OCc1ccc(-c2ccccc2)cc1`, the Potency result is “inactive”.

For `CC(C)(CO)[C@@H](O)C(=O)NCCC(=O)O`, the Potency entry is “inactive”.

With `C#C[C@]1(O)CC[C@H]2[C@H]3CCc4cc(OC)ccc4[C@H]3CC[C@@]21C`, the Potency entry was “inactive”.

In the case of `O=C(Nc1cccc(C(F)(F)F)c1)Nc1cc(S(=O)(=O)NC2CC2)ccc1-c1ccsc1`, the Potency was 26.4 µM (active).

Turning to `Cc1nn(Cc2ccccc2Cl)c(C)c1CN(C)CC(O)COc1ccc(Cl)cc1` (stereo unspecified), the Potency was 20.9 µM (active).

In the case of `CC(C)(OCc1nn(Cc2ccccc2)c2ccccc12)C(=O)O`, the Potency result is “inactive”.

As to `C#CCN(C)CC1=Cc2ccccc2Oc2ccccc21`, the Potency result is “inactive”.

Regarding `OC[C@H]1O[C@@H](OCCc2ccc(O)cc2)[C@H](O)[C@@H](O)[C@H]1O`, the Potency result was “inactive”.

Take `CCCCc1ccc(NS(=O)(=O)c2ccc(C)c(C(=O)N3CCN(c4cccc(C)c4C)CC3)c2)cc1`: the Potency was 20.9 µM (active).

For the compound `COc1cc2c(cc1OC)[C@@H]1Cc3ccc(OC)c(OC)c3CN1CC2`, the Potency result is “inactive”.

With `O=S(=O)(O)c1ccc2cc(N=Nc3cc(S(=O)(=O)O)c4cccnc4c3O)ccc2c1`, the Potency entry is “inactive”.

With `CNC(=O)c1cc(COc2nnc(Nc3ccc(Cl)cc3)c3ccoc23)ccn1`, the Potency was 20.9 µM (active).

In the case of `CN(C)c1ccc(-c2nc3ncc(Cl)c(N4CCN(CC(=O)Nc5nccs5)CC4)c3[nH]2)cc1`, the Potency was 14.8 µM (active).

Regarding `Cc1ccc(NC(=O)Nc2cc(C(F)(F)F)ccc2F)cc1Nc1ccc2c(c1)NC(=O)C2=Cc1ccc[nH]1`, the Potency is 10.5 µM (active).

With `CC[C@H](C=C[C@@H](C)[C@H]1CC[C@H]2[C@@H]3CC=C4C[C@@H](O)CC[C@]4(C)[C@@H]3CC[C@]12C)C(C)C`, the Potency entry was “inactive”.

For the compound `C[C@@]1(C(=O)Nc2ccc(F)nc2)CCCN1c1nc(Nc2cc(C3CC3)[nH]n2)c2cccn2n1`, the Potency was 0.187 µM (active).

In the case of `COc1cc(Cl)cn2c(-c3cccc(NC4CNC4)n3)cnc12`, the Potency is 5.26 µM (active).

Turning to `CNC(=O)[C@H](Cc1ccccc1)NC(=O)[C@H](CC(C)C)[C@H](CSc1cccs1)C(=O)NO`, the Potency result is “inactive”.

Regarding `C[C@]12CC[C@@H]3c4ccc(O)cc4CC[C@H]3[C@H]1[C@@H](O)[C@@H](O)[C@H]2O`, the Potency entry is “inactive”.

As for `Cc1cc(-c2ncc(CC(=O)Nc3ccc(-c4cnccn4)cn3)cc2C)ccn1`, the Potency entry was “inactive”.

As to `O=C(Nc1ccc(OC(F)(F)F)cc1)c1sccc1NCc1ccnc2ccccc12`, the Potency entry was “inactive”.

As for `C[C@@H]1C[C@H]2[C@@H]3CCC4=CC(=O)C=C[C@]4(C)[C@@]3(F)[C@@H](O)C[C@]2(C)[C@@]1(O)C(=O)CO`, the Potency entry was “inactive”.

In the case of `COc1c(C)c2c(c(O)c1CC=C(C)CCC(=O)OCCN1CCOCC1)C(=O)OC2`, the Potency result is “inactive”.

With `CSc1cccc(Nc2ncc3cc(-c4c(Cl)cccc4Cl)c(=O)n(C)c3n2)c1`, the Potency was 0.418 µM (active).
